{
  "source": "PubChem BioAssay (Tox21)",
  "note": "Active and inactive are the calls of the source. Where a call stands in place of a potency, no number is given. The call rests on the fitted dose curve; in most records, active means well fitted curve in the direction sought with a large enough effect in the repeat runs; inconclusive means weak or mixed curves; inactive means flat fitted curve, though single readings scatter. Tags describe the fitted curve by direction and shape or compound fluorescence and quenching.",
  "data": [
    {"test": "qHTS assay to test for compound auto fluorescence at 590 nm (red) in HepG2 cell free culture (AID 720684)", "settings": "cell-free medium autofluorescence, red 540/590 nm; series mostly up to 91.3 µM", "method_in_brief": "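Ex 540 / Em 590 nm read of compound in cell-free MEM (10% FBS). Rose Bengal sodium reference.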", "values": [
      {"molecule": "Clc1cc(Cl)c(Cl)cc1Cl", "outcome": "inactive"},
      {"molecule": "CC[Si](OC(C)=O)(OC(C)=O)OC(C)=O", "outcome": "inactive"},
      {"molecule": "C=C1C2CCC(C2)C1(C)C", "note": "(stereo unspecified)", "outcome": "inactive"},
      {"molecule": "OCCOCCOCCOCCO", "outcome": "inactive"},
      {"molecule": "C=C(C#N)C(=O)OCC", "outcome": "inactive"},
      {"molecule": "CCCCCCCCCCCCN", "outcome": "inactive"},
      {"molecule": "O=[N+]([O-])C(CO)(CO)CO", "outcome": "inactive"},
      {"molecule": "COC(=O)c1ccccc1O", "outcome": "inactive"},
      {"molecule": "Cc1ccc(N)c(S(=O)(=O)O)c1", "outcome": "inactive"},
      {"molecule": "CCCCC/C=C\\C/C=C\\CCCCCCCC(=O)OC", "outcome": "inactive"},
      {"molecule": "CC#C[C@]1(O)CC[C@H]2[C@@H]3CCC4=CC(=O)CCC4=C3[C@@H](c3ccc(N(C)C)cc3)C[C@@]21C", "outcome": "inactive"},
      {"molecule": "Nc1nc2ncc(CNc3ccc(C(=O)N[C@@H](CCC(=O)O)C(=O)O)cc3)nc2c(=O)[nH]1", "outcome": "inactive"},
      {"molecule": "CCOC(=O)/C=C\\C(=O)OCC", "outcome": "inactive"},
      {"molecule": "CC1Cc2ccccc2N1NC(=O)c1ccc(Cl)c(S(N)(=O)=O)c1", "note": "(stereo unspecified)", "outcome": "inactive"},
      {"molecule": "Cc1cc(Cc2ccc(N)c(C)c2)ccc1N", "outcome": "inactive"},
      {"molecule": "Oc1c(Cl)cc(Cl)c(Cl)c1Cl", "outcome": "inactive"},
      {"molecule": "Clc1ccc(Cl)c(Cl)c1Cl", "outcome": "inactive"},
      {"molecule": "CCC(C)C=O", "note": "(stereo unspecified)", "outcome": "inactive"},
      {"molecule": "CC1(C)CC(N=C=O)CC(C)(CN=C=O)C1", "note": "(stereo unspecified)", "outcome": "inactive"},
      {"molecule": "NC(=O)/N=N/C(N)=O", "outcome": "inactive"},
      {"molecule": "CCC(=O)O", "outcome": "inactive"},
      {"molecule": "CC(C)(CO)COC(=O)C(C)(C)CO", "outcome": "inactive"}
    ]},
    {"test": "qHTS assay to test for compound auto fluorescence at 460 nm (blue) in HepG2 cell free culture (AID 720685); further: potency means the concentration at half of the fitted maximal effect", "settings": "Cell-free culture medium, blue autofluorescence 405/460 nm; series mostly up to 91.3 µM", "method_in_brief": "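Cell-free plates of MEM plus 10% FBS received 23 nL compound or DMSO vehicle; blue-channel (405/460 nm) intensity scored against triamterene as reference fluorophore.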", "values": [
      {"molecule": "Clc1cc(Cl)c(Cl)cc1Cl", "Potency": "inactive"},
      {"molecule": "NCc1cccc(CN)c1", "Potency": "inactive"},
      {"molecule": "CC[Si](OC(C)=O)(OC(C)=O)OC(C)=O", "Potency": "inactive"},
      {"molecule": "O=S(=O)(O)CCS", "Potency": "inactive"},
      {"molecule": "CCCCCCCCC", "Potency": "inactive"},
      {"molecule": "C=C1C2CCC(C2)C1(C)C", "note": "(stereo unspecified)", "Potency": "inactive"},
      {"molecule": "OCCOCCOCCOCCO", "Potency": "inactive"},
      {"molecule": "C=C(C)C(=O)OCCC[Si](OC)(OC)OC", "Potency": "inactive"},
      {"molecule": "CS(=O)(=O)c1ccc([C@@H](O)[C@@H](CO)NC(=O)C(Cl)Cl)cc1", "Potency": "inactive"},
      {"molecule": "C=C(C#N)C(=O)OCC", "Potency": "inactive"},
      {"molecule": "CCCCCCCCCCCCN", "Potency": "inactive"},
      {"molecule": "O=[N+]([O-])C(CO)(CO)CO", "Potency": "inactive"},
      {"molecule": "NCCc1ccc(O)c(O)c1", "Potency": "inactive"},
      {"molecule": "CC1=C(CC(=O)O)c2cc(F)ccc2/C1=C\\c1ccc(S(C)=O)cc1", "note": "(stereo unspecified)", "Potency": "inactive"},
      {"molecule": "COC(=O)c1ccccc1O", "Potency": "inactive"},
      {"molecule": "O=C(O)c1cc(-c2ccccc2)nc2ccccc12", "Potency": "inactive"},
      {"molecule": "O=c1c(-c2ccc(O)cc2)coc2cc(O)ccc12", "Potency": "inactive"},
      {"molecule": "Cc1ccc(N)c(S(=O)(=O)O)c1", "Potency": "inactive"},
      {"molecule": "CCCCC/C=C\\C/C=C\\CCCCCCCC(=O)OC", "Potency": "inactive"},
      {"molecule": "C/C=C(C)/C=C/C=C(C)C", "Potency": "inactive"},
      {"molecule": "COC(=O)c1ccc(C(=O)OC)cc1", "Potency": "inactive"},
      {"molecule": "OC[C@@H](O)[C@@H](O)[C@H](O)[C@@H](O)CO", "Potency": "inactive"},
      {"molecule": "CC#C[C@]1(O)CC[C@H]2[C@@H]3CCC4=CC(=O)CCC4=C3[C@@H](c3ccc(N(C)C)cc3)C[C@@]21C", "Potency": "inactive"},
      {"molecule": "CCOC(=O)[C@H](CCc1ccccc1)N[C@@H](C)C(=O)N1Cc2ccccc2C[C@H]1C(=O)O", "Potency": "inactive"},
      {"molecule": "Nc1nc2ncc(CNc3ccc(C(=O)N[C@@H](CCC(=O)O)C(=O)O)cc3)nc2c(=O)[nH]1", "Potency": "35.5 µM [fluorescent] (active)"},
      {"molecule": "CCOC(=O)/C=C\\C(=O)OCC", "Potency": "inactive"},
      {"molecule": "CC1Cc2ccccc2N1NC(=O)c1ccc(Cl)c(S(N)(=O)=O)c1", "note": "(stereo unspecified)", "Potency": "inactive"},
      {"molecule": "CCCCNC(N)=O", "Potency": "inactive"},
      {"molecule": "Cc1cc(Cc2ccc(N)c(C)c2)ccc1N", "Potency": "inactive"},
      {"molecule": "Oc1c(Cl)cc(Cl)c(Cl)c1Cl", "Potency": "inactive"},
      {"molecule": "Clc1ccc(Cl)c(Cl)c1Cl", "Potency": "inactive"},
      {"molecule": "Cc1cc(=O)[nH]c(C(C)C)n1", "Potency": "inactive"},
      {"molecule": "CCC(C)C=O", "note": "(stereo unspecified)", "Potency": "inactive"},
      {"molecule": "Cn1c([N+](=O)[O-])cnc1COC(N)=O", "Potency": "inactive"},
      {"molecule": "CC1(C)CC(N=C=O)CC(C)(CN=C=O)C1", "note": "(stereo unspecified)", "Potency": "inactive"},
      {"molecule": "CCCCC(CC)COC(=O)CCCCCCCC(=O)OCC(CC)CCCC", "note": "(stereo unspecified)", "Potency": "inactive"},
      {"molecule": "NC(=O)/N=N/C(N)=O", "Potency": "inactive"},
      {"molecule": "CCC(=O)O", "Potency": "inactive"},
      {"molecule": "CC(C)(CO)COC(=O)C(C)(C)CO", "Potency": "inactive"}
    ]}
  ]
}
